About 650 (0.18%) of roughly 360,000 compounds were called active. The full list was thinned out, with actives kept by preference. Values without a mark were called inactive. No stated cut-off is given here; in the data, active means activation above about 30%; inactive means the rest.
target: Thyrotropin-releasing hormone receptor (Homo sapiens) (UniProt P34981); test: qHTS for Small Molecule Agonists and Allosteric Enhancers of Human TRH Receptor: Primary Screen for Agonists.; further: 0% is about no effect; settings: TRHR cells, calcium flux fluo-8, FDSS agonist mode; at 2 µM; hits give high values
Sequence (P34981 whole entry, looked up): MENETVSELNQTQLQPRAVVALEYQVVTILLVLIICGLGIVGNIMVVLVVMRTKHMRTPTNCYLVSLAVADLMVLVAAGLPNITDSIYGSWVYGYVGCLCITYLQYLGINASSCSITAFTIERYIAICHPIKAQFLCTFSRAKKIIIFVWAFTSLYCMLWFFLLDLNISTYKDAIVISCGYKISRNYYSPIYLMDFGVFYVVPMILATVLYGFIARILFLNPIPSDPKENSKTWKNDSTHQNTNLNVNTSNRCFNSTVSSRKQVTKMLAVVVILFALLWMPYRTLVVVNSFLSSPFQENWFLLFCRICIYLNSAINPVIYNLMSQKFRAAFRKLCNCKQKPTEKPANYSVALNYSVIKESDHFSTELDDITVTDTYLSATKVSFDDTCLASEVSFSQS
Excerpt: NIH Chemical Genomics Center [NCGC] NIH Molecular Libraries Probe Centers Network [MLPCN] MLPCN Grant: MH089816-01 Assay Submitter (PI): Marvin Gershengorn This project aims to identify small drug-like molecules that activate (agonists) the thyrotropin releasing hormone (TRH) receptor (TRHR) or enhance its TRH-stimulated activity (allosteric enhancers). TRHR, a drug-accessible cell surface receptor expressed in specific brain regions, and its ligand TRH have been implicated in several central nervous system disorders, including depression and anxiety. Small molecule TRHR agonists or allosteric enhancers that are metabolically stable and able to cross the blood-brain barrier might serve as probes to elucidate the roles of brain TRH receptors in animal models, and might be valuable as lead compounds for the development of drugs to treat patients with central nervous system disorders. Upon TRHR-Gq activation in TRHR cells, intracellular calcium is released from stores in the endoplasmic reticulum. […] This primary screen measures compound-induced activation of calcium release.
For the HTS assay freshly prepared cells are plated at a density of 2000/well in 3 ul of complete DMEM medium containing 10% serum in 1536-well plates and cultured over night at 37 C in a humidified incubator with 5% CO2. The next day, 2 ul of a no wash calcium dye (ABD Bioquest) was added to the cells and plates were incubated at room temperature for 1 hour. For the assay, assay plates were loaded into the FDSS kinetic plate reader. A 10 cycle (1 second/cycle) baseline measurement is taken and then the FDSS online 1536 pintool delivers 23 nl of compound library (as well as TRH controls) to the plate. The plate is measured for kinetically at 1 cycle/sec for 180 seconds and is considered to be the agonist portion of the assay (eg, compounds which activate a positive calcium response during this portion are flagged as potential agonists). Following the 180 second read, 1 ul of either an EC20 (positive modulation assay) is delivered by an onboard pipette head. Measurements are taken kinetically for an additional 180 seconds. TRHR FDSS Screening Protocol 1. Reagent, 3 uL 2000 cells/well 1536 TC treated Black plate in media containing 10% FCS 2. Time, 18 hours, 33.5C 5% CO2 (cells grown at 37C) 3. Reagent, 2 uL ABD fluo-8 Ca dye 4. Time, 30 min-1.5hrs hours, Room temp (6 plates/batch) 5. Detector, EX 480/EM 530C, FDSS 10 cycles baseline (1sec/cycle) 6. Compound, 23 nL of stock solution from library 7. Detector, EX 480/EM 530C, FDSS […] (1sec/cycle) Agonist mode 8. Compound, 1 ul EC20 of TRH made up in HEPES HBSS, 10 nM final 9. Detector, EX 480/EM 530C, FDSS 100 cycles (1sec/cycle) Potentiator mode

Row | Compound | activation
1 | O=C(Cn1cnc2c(oc3ccccc32)c1=O)Nc1ccc(OC(F)(F)F)cc1 | 0.788%
2 | O=C1NC(=O)C2C1C(c1ccc([N+](=O)[O-])cc1)=NN2Cc1ccccc1 (centres undefined) | 34% (active)
3 | CCc1ccc2oc(-c3ccc(C)c(NC(=O)/C=C/c4ccco4)c3)nc2c1 | -0.323%
4 | O=C(Cn1nc(Cc2cccnc2)c2ccccc2c1=O)N1CCN(c2ccccc2F)CC1 | -1.92%
5 | COc1ccc(CNC(=O)Cc2coc3ccc(C(C)C)cc23)cc1 | -0.0096%
6 | Cc1ccc2nc(-c3ccc(C)c(NC(=O)Cc4ccccc4)c3)oc2c1 | -0.54%
7 | COc1cccc2c1cc1c(=O)n(CC(=O)N3CCN(c4ccccc4)CC3)nc(C)n12 | 0.0688%
8 | O=C(CNC(=O)c1ccc(Cl)cc1Cl)OC(C(=O)Nc1cc(C(F)(F)F)ccc1Cl)c1ccccc1 (centres undefined) | -0.435%
9 | O=C(CCS(=O)(=O)c1cc(Br)cc2c1N(C(=O)C1CC1)CC2)Nc1ccc(C(F)(F)F)cc1 | -0.155%
10 | CCOC(=O)c1c(C)oc2ccc(N(C(=O)c3ccncc3)S(=O)(=O)c3ccc(CC)cc3)cc12 | 0.327%
11 | Cc1nn(-c2ccc(N3CCCCC3)nn2)c(C)c1CCC(=O)NCc1ccc(F)cc1 | -0.372%
12 | COc1ccc(NC(=O)c2ccc3oc(=O)c(S(=O)(=O)c4ccc(F)cc4)cc3c2)c(OC)c1 | -0.513%
13 | COc1cccc(N2CCN(C(=O)CCCCCn3c(=O)[nH]c4ccccc4c3=O)CC2)c1 | -0.437%
14 | CCCCOc1ccc(CNC(=O)c2ccc3c(c2)N(C)C(=O)C2CCCCN32)cc1 (centres undefined) | -0.251%
15 | O=C1C(F)N([S+](=O)([O-])c2ccc3c(c2)OCCO3)CCN1[S+](=O)([O-])c1c(F)cccc1F (centres undefined) | 0.239%
16 | CCC(C)Nc1oc(-c2ccc(COc3ccc(Cl)cc3)o2)nc1C#N (centres undefined) | 0.327%
17 | COc1ccccc1OCC(=O)Nc1nnc2n1CCS2 | 0.414%
18 | CCOC(=O)c1cccc(NC(=O)c2cc(CN3CCCC3)on2)c1 | 0.429%
19 | O=C(NCc1nnc(C(=O)Nc2ccc(C(F)(F)F)cc2Cl)o1)c1ccccc1 | -2.31%
20 | COC(=O)C1=C(C)NC2=C(C(=O)c3ccccc32)C1c1ccc(-c2ccc(C(=O)O)cc2)o1 (centres undefined) | 46.3% (active)
21 | N#CN1CCC(NS(=O)(=O)c2cccc(F)c2)C1 (centres undefined) | 0.751%
22 | COc1ccccc1C(=O)Nc1c(C(=O)N(C)Cc2ccccc2)sc2nc(C)c(Cl)c(C)c12 | -1.19%
23 | O=C(CCSCc1cccc(F)c1)NCc1ccccc1 | -0.592%
24 | Cc1cccc2c(=O)cc(CSc3ccccc3NC(=O)C(C)C)[nH]c12 | 0.235%
25 | COc1cccc(C(=O)Nc2ccc(-c3cc(C(F)(F)F)nn3-c3ccccc3)cc2)c1 | 1.81%
26 | COc1ccc(C2C(=O)N(C3CCCCC3)CC(=O)N2Cc2ccccc2Cl)cc1OC (centres undefined) | -1.14%
27 | O=C(C1=C(O)C(=O)N(c2ncccn2)C1c1cccs1)c1ccco1 (centres undefined) | 1.88%

Row | Compound | activation
28 | CCCNC(=O)c1ccc2c(c1)ncn2-c1ccc(C)cc1C | -0.34%
29 | CCOC(=O)c1nnn(CC(=O)NC(=O)Nc2ccccc2F)c1C(=O)OCC | 1.07%
30 | CC(=O)Nc1ccc(NC(=O)[C@@H](NC(=O)c2cccc(C)c2)C(C)C)cc1 | 0.205%
31 | COc1cccc(-c2nnc3n(CCc4ccccc4)c(=O)c4ccccc4n23)c1O | 0.407%
32 | COc1ccc(CCNC(=O)Cn2c(=O)n(-c3ccccc3)c(=O)c3c(C)c(C)sc32)cc1OC | -1.42%
33 | CCOc1cc(-c2nnc(SCC(=O)NC3CCCC3)nc2-c2ccc(OC)c(OCC)c2)ccc1OC | 0.306%
34 | COc1ccc(CNC(=O)CCc2c(C)nn(-c3ccc(N4CCCC4)nn3)c2C)cc1 | 0.0444%
35 | CCOc1ccc(C2C(=O)N(C3CCCCC3)CC(=O)N2CCC2=CCCCC2)cc1OC (centres undefined) | 0.439%
36 | CCOc1ccccc1N(CC)C(=O)c1cc2ccc3cccnc3c2[nH]1 | 2.85%
37 | CCOc1cccc(CC(=O)N2CCc3c([nH]c4ccccc34)C2c2ccc(OC)cc2)c1OCC (centres undefined) | 0.0175%
38 | Cc1ccc(CNC(=O)c2ccccc2CCc2ccccc2)cc1 | 0.513%
39 | O=C(CC(NCc1cccnc1)C(=O)O)Nc1ccc(O)cc1 (centres undefined) | 0.363%
40 | CCC(=O)N1c2ccccc2CC1C(=O)N1CCN(c2cccc(OC)c2)CC1 (centres undefined) | -0.304%
41 | CCOC(=O)C1CCCN(S(=O)(=O)c2cc(-c3cc(C)no3)ccc2OC)C1 (centres undefined) | -0.0318%
42 | Cc1ccc(S(=O)(=O)NC(N)=NCCC[C@@H](NC(=O)CNC(=O)c2ccccc2)C(=O)Nc2cc(C(F)(F)F)ccc2Cl)cc1 | -1.22%
43 | Cn1ccc2cc(S(=O)(=O)N3CCCC(C(=O)NCc4ccccc4F)C3)ccc21 (centres undefined) | -0.718%
44 | COc1ccc(OCCCn2cccc2/C=C2/C(=N)N3OC(C)=CC3=NC2=O)cc1 | -0.544%
45 | Cc1ccc2nc(N3C(=O)C(O)=C(C(=O)c4ccco4)C3c3cccc(O)c3)sc2c1 (centres undefined) | 0.69%
46 | Cc1cccc(-n2ncc(C(=O)N3CCN(c4ccc(Cl)cc4)CC3)c2C2CCN(C(=O)OC(C)(C)C)CC2)c1 | 3.67%
47 | CCc1ccc(S(=O)(=O)n2ccnc2)cc1 | 0.631%
48 | CC1CCCN(c2cc3c(cc2F)c(=O)c(S(=O)(=O)c2cccc(Cl)c2)cn3Cc2ccccc2)C1 (centres undefined) | 0.542%
49 | CCCCCCc1cc2cc(-c3nnc(-c4ccccc4)o3)c(=O)oc2cc1O | 185% (active)
50 | CCC(=O)Nc1ccc(C)cc1-c1nc2ccccc2n(Cc2ccccc2)c1=O | 0.131%
51 | CCc1ccc(N(CC)C(=O)CCn2cnc3onc(-c4ccc(F)cc4)c3c2=O)cc1 | 0.0408%
52 | CN(C)c1ccc(/C=C2\NC(=S)N(Cc3ccccc3)C2=O)cc1 | 94.7% (active)
53 | C/C(=N\NC(N)=S)c1ccncc1 | 0.334%
54 | Cc1ccc(C2C3=C(Nc4[nH]n(-c5ccccc5)c(=O)c42)c2ccccc2C3=O)cc1 (centres undefined) | -0.291%

— PubChem BioAssay AID493084 (National Center for Advancing Translational Sciences (NCATS), 2011)
